Source: PubChem (several laboratories)
Compounds with a hit are over-represented: about 4.5% of the library has one in this group of screens.
PfHsp40 rescue: rescue of yeast from PfHsp40 toxicity, primary screen, S. cerevisiae, ATP luminescence | S. cerevisiae expressing PfHsp40, growth rescue | growth rescue, % at 12.5 µM | 340,000 tested, 0.68% active; in the data active = growth rescue above about 28%, passing the limit was not always enough;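 note: yeast W303a lacking pdr1 and pdr3 grown in galactose medium; growth measured after three days at 30 °C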
Mtb FBA inh: Mtb FBA enzyme inhibitors, primary screen, biochemical, fluorescence, strain H37Rv | Fructose-bisphosphate aldolase (Mycobacterium tuberculosis (strain ATCC 25618 / H37Rv)), … | purified M. tuberculosis FBA, fluorescence read-out | inhibition, % at 1 µM | 360,000 tested, 2.3% active | AID 588726, 2011; in the data active = inhibition above about 27%;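 note: 0% = vehicle and 100% = reference inhibitor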
Target sequence (P9WQA3 whole entry, looked up): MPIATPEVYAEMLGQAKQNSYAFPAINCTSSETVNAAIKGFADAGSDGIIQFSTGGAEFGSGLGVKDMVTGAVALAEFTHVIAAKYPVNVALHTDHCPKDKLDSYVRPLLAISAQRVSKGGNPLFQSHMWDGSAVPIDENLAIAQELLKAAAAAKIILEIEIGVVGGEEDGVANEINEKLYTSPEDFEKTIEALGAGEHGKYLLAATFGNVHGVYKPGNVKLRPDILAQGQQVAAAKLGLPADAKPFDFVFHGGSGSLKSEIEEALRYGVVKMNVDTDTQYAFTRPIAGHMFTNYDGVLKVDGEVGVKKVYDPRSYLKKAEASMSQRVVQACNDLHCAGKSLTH
BJeLR lethal: MLPCN primary cell-based screen for lethality selective to Ras in HRASV12 cells; BJeLR (HRASV12) viability, CellTiter-Glo ATP luminescence, 48 h; inhibition, % (concentration not given with the values); 300,000 tested, 0.17% active; in the data active = inhibition above about 50%
GDH-TPI inh: GDH-TPI coupling enzyme inhibitors, primary screen, artefact control for M. tuberculosis FBA inhibitor project, biochemical, absorbance, full deck | GDH-TPI coupled enzyme counterscreen, NADH absorbance | inhibition, % at 4.8 µM | 360,000 tested, 1.2% active; in the data active = inhibition above about 30%;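 note: 0% = DMSO wells and 100% = wells lacking the enzyme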
PrP UTR inh: inhibition of PrP 5' UTR reporter expression. cell-based PrP 5' UTR mRNA reporter, plate reader. inhibition, % (test concentration not listed). 340,000 tested, 0.35% active. AID 488862, 2010; in the data active = inhibition above about 52%; note: 0 = median of the neutral control wells
PrPC surface inh: inhibitors of human cell surface prion protein PrPC, primary screen, cell-based, TR-FRET; TR-FRET read-out; 370,000 tested, 0.43% active; AID 720596, 2013; inhibition, % at 13.8 µM; Major prion protein (Homo sapiens), P04156; in the data active = inhibition above about 24%; note: 0% = median of the test wells and 100% = reference compound wells
Starred values were filed as active, the others as inactive; / = not tested or not shown; + = active, no number.

SMILES | PfHsp40 rescue | Mtb FBA inh | BJeLR lethal | GDH-TPI inh | PrP UTR inh | PrPC surface inh
COC(=O)C1CN(Cc2ccc(OC)cc2)CCS(=O)(=O)N1Cc1cn(Cc2ccc(Cl)cc2)nn1 (stereo unspecified) | / | / | / | / | / | 8
CCc1cc(C(=O)COc2ccccc2F)c(O)cc1O | 5 | -5 | / | 38* | -29 | 0
CCOC(=O)NC[C@@]1(C(=O)OC)CC(=O)N(Cc2ccc(Cl)cc2)[C@@H]1c1ccc(OC)cc1 | / | / | / | / | / | 14
CCCCCn1c(=NC(C)=O)c(C#N)cc2c(=O)n3ccccc3nc21 | 1 | 133* | 0 | 13 | -38 | 2
COCCCNC(=S)N(CCCO)Cc1cc2cc3c(cc2[nH]c1=O)OCO3 | 0 | 22 | -4 | 32* | -4 | -1
Clc1ccccc1/C=C/C=N/Nc1nc(N2CCOCC2)nc(N2CCOCC2)n1 | 0 | -4 | -6 | 40* | -12 | -15
Cc1ccc(-c2nc(C#N)c(NCC3CCCO3)o2)cc1 (stereo unspecified) | 1 | 180* | 5 | 6 | -65 | -12
NC(=O)N=Nc1c2[nH]c3ccccc3nc-2c2ccccc12 | 45* | 2 | 18 | 36* | -18 | -25
N/C(=N\OC(=O)c1ccc2ccccc2c1)c1ccccc1Cl | 87* | -3 | 16 | 3 | -79 | 6
CC1CCC(NCCNC(=O)c2ccco2)CC1 (stereo unspecified) | 1 | 2 | -8 | -5 | -21 | 2
Cc1ccc(C(=O)/C=C/NCc2ccc(F)cc2)cc1 | 0 | 1 | 2 | 26 | -16 | -1
Cc1ccc(SCCC(=O)N2CCCC2)cc1 | 42* | 1 | 1 | 3 | -39 | -1
CCOC(=O)C1CCC(C(=O)OCC)N1c1ccc(C=O)cc1 (stereo unspecified) | / | 2 | / | 33* | / | 5
C=C(C)/C=C1/C(Cc2ccccc2)N(CC2CC2)C(=N)N1C(=O)OCc1ccccc1 (stereo unspecified) | / | / | / | / | / | 1
O=C(C[n+]1cc(Br)cc2ccccc21)c1ccccc1 | 49* | -2 | -4 | 0 | -10 | -12
CN1CCN(CCCNC(=O)c2cc3c(=O)n(C)c4ccccc4c3s2)CC1 | -1 | 89* | -7 | 12 | -21 | -14
COc1ccc(-c2sc3ccc(OC)cc3c2C#CCCO)cc1 | 46* | 8 | 0 | 18 | -35 | /
Cc1ccccc1C(=O)N(Cc1ccccn1)CC1CCCO1 (stereo unspecified) | / | / | / | / | / | 1
C/C(=N\NC(=O)c1nc2ccccn2c1C)c1cc2ccccc2o1 | -1 | 1 | -2 | 33* | -21 | 5
CCC(C)c1ccc(NC(=S)NCc2ccccc2OC)cc1 (stereo unspecified) | 84* | -2 | 1 | -5 | -15 | 3
O=C(NCc1ccccc1Br)c1cccc2c1C(=O)c1ccc(-c3ccc(OC(F)(F)F)cc3)cc1S2(=O)=O | 0 | 3 | / | 2 | -7 | /
COCCN(C(=O)CSc1nnc(-c2ccccc2C)n1C)c1c(N)n(Cc2ccccc2)c(=O)[nH]c1=O | -1 | 1 | -7 | -3 | -21 | 7
COCc1c(C(=O)N/N=C/c2c[nH]c3ccccc23)nnn1-c1nonc1N | 0 | 2 | 0 | 44* | 1 | -3
CCN(c1cccc(C)c1)S(=O)(=O)c1c(C)[nH]c(C)c1C(=O)N1CCCCC1 | -1 | 1 | -19 | -5 | -14 | -3
C=CCn1c(=O)[nH]c2cc(C(=O)N3CCN(c4ccc(C(C)=O)cc4)CC3)ccc2c1=O | 0 | -1 | -1 | 36* | -22 | 3
SMILES | PfHsp40 rescue | Mtb FBA inh | BJeLR lethal | GDH-TPI inh | PrP UTR inh | PrPC surface inh
Cc1nn2cnnc2c(C)c1Cc1c(F)cccc1Cl | -2 | 141* | -9 | -3 | -2 | 5
COc1ccc(OC)c2c(C)cc(N3CCCN(C)CC3)nc12 | 0 | 31* | -2 | -1 | -28 | 0
O=c1c2ccccc2nc(/C=C/c2ccc([N+](=O)[O-])o2)n1-c1ccc(O)cc1 | -2 | -3 | 64* | 6 | -117 | -5
Cc1ccc(/C=N\Nc2cn[nH]c(=O)c2Cl)cc1 | 0 | -2 | 17 | 48* | -10 | -16
CCOC(=O)c1sc2c(c1C)C(c1cccs1)C1=C(CCCC1=O)N2 (stereo unspecified) | 1 | + | 3 | 11 | -14 | 4
C=CCN(Cc1ccccc1)C(C#CC(=C)C)Cc1ccccc1 (stereo unspecified) | / | / | / | / | / | -2
Cc1ccccc1NC(=O)c1ccc(Cl)c(NC(=O)c2cccnc2)c1 | / | / | 2 | / | / | 1
COc1ccc(C)cc1NS(=O)(=O)c1ccc(NC(=O)CN(c2cc([N+](=O)[O-])ccc2C)S(C)(=O)=O)cc1 | 0 | -2 | 109* | 14 | -3 | -9
Cc1ccc(CNC(=S)NC2CCC(C(C)(C)C)CC2)cc1 (stereo unspecified) | 188* | -1 | -6 | -1 | -14 | 2
CCCCNc1c(-c2cccc(-c3cc(C(C)=O)cs3)c2)nc2ccc(C)cn12 | 10 | 0 | 14 | 26 | -6 | 2
C=C(C)COc1ccc2c(C)c(CCC(=O)NC3CC3)c(=O)oc2c1 | -1 | + | 13 | 18 | -9 | 7
COc1ccc(C2CC(c3ccccc3Cl)=NN2c2ccc(S(N)(=O)=O)cc2)cc1 (stereo unspecified) | 2 | 174* | / | 3 | -16 | -4
COc1cccc(C(C(=O)NC(C)(C)C)N(Cc2ccc(F)cc2)C(=O)CCC(=O)Nc2cc(C)on2)c1OC (stereo unspecified) | 1 | -4 | -1 | -8 | -10 | 7
COc1ccccc1N1CCN(c2cc(N3CCCC3)nc(C)n2)CC1 | -2 | 2 | 3 | 3 | -9 | 1
CC(=O)N(C1=C(Cl)C(=O)c2ccccc2C1=O)C1CCCCC1 | 147* | 0 | 33 | 5 | -41 | -11
CC(C)=CCC/C(C)=C/CN1CC(=O)N2[C@H](C[C@@]3(n4ccc5ccccc54)c4ccccc4N(S(=O)(=O)c4ccccc4)[C@@H]23)C1=O | / | / | / | / | / | 14
S=c1[nH]nc(-c2ccco2)n1-c1ccc(Br)cc1 | 43* | 2 | -6 | 9 | -11 | 9
O=C(NCCc1ccccc1F)c1ccc2c(c1)ncn2C1CCCCC1 | / | / | / | / | / | -8
N/C(Cc1ccc(Cl)cc1Cl)=N\OC(=O)c1ccc(Br)o1 | 572* | 2 | -7 | -1 | -3 | 1
CC(=O)Nc1ccc2c(CSc3nncs3)cc(=O)oc2c1 | -1 | 17 | 26 | 6 | -12 | -17
Cc1ccc2[nH]c3c(c2c1)CCCC3C(N)=O (stereo unspecified) | 0 | 4 | 8 | 8 | -8 | 5
